Screening data as filed in PubChem BioAssay.
Rows were chosen to be rich in hits. Some 3.7% of all compounds tested hit in one or more screens of this group.
PLK1 PBD inh: blocks phosphopeptide binding to human PLK1 polo-box domain. AID 720504. Plk1 PBD binding of FITC phosphopeptide, fluorescence polarization. actives 2.8% (n = 360,000). Potency, µM, without a hit: max response, negative = inhibition, hits mostly inhibitors; note: potency is the fitted concentration of half-maximal effect; series mostly up to about 57 µM; % is set by controls: 0 for no effect and ±100 for the full control effect; nearly all actives have a fitted effect of over 65% in size
TCR act: T cell receptor activation; primary human leukocytes, anti-CD3, IL-2 HTRF, 48 h; Potency, µM (series often up to 9.22 µM), without a hit: at the top dose activation of IL-2 secretion, hits mostly activators; 330,000 tested, under 10 active; AID 504894; note: % of control where 0% means no effect
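HTRF read-out of IL-2 secretion: europium cryptate donor excited at 320nm, d2 acceptor emission at 665nm. Cells were primary human leukocytes incubated 48 hr with compounds and a-CD3 beads, supplying TCR signal only.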
VDR inhibitor: inhibitors of human vitamin D receptor; P11473; VDR-SRC2-3 peptide fluorescence polarization, 2 h; Potency, µM, for the others: max response, negative = inhibition, usual class: inhibitors; actives 0.93% (n = 400,000); AID 504847; note: potency is the fitted concentration of half-maximal effect; % is set by controls: 0 for no effect and ±100 for the full control effect
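Fluorescence polarization assay measuring small-molecule disruption of VDR binding to the coregulator peptide SRC2-3. Compounds were pin-transferred (23 nl) into the reagent mix and incubated 2 h at room temperature before reading.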
FEN1 inhibitor: blocks human flap endonuclease 1; P39748; Recombinant FEN1 flap cleavage, fluorescence, 15 min; Potency, µM (top dose mostly 114 µM), for inactives: at the top dose activity change, negative = inhibition, hits mostly inhibitors; actives 0.35% (n = 390,000); note: potency is the fitted concentration of half-maximal effect; % is set by controls: 0 for no effect and ±100 for the full control effect; nearly all actives have a fitted effect of over 65% in size
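Quantitative HTS format: each compound was titrated, incubated with 10 nM nuclease for 15 min at room temperature, then challenged with flap substrate at 50 nM final. Signal change over 15 min gave concentration–effect curves.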
PI5P4K alpha inh: PI5P4K alpha (human) kinase inhibition; PI5P4Kalpha enzyme, ADP-Glo luminescence, 60 min; hits give low values; max response, %; actives 1.2% (n = 330,000); AID 652105; active = max response of -50% or lower; inconclusive = between -30% and -50%; inactive = -30% or higher; note: value at the top dose of about 77 µM; % is set by controls: 0 for no effect and ±100 for the full control effect
Target sequence (P48426 whole entry, looked up): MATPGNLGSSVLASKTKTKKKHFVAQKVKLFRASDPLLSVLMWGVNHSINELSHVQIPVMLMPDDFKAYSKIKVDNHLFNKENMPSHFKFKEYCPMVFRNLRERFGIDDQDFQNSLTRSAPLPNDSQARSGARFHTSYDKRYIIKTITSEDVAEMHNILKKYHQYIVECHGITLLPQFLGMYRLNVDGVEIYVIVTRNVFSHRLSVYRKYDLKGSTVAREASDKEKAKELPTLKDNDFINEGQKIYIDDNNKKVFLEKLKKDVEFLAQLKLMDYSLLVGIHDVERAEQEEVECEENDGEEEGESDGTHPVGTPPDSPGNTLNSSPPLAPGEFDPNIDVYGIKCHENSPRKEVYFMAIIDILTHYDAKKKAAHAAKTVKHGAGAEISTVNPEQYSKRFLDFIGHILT
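qHTS, 1536-well: enzyme/substrate mix, compound by pin tool, 5 microM ATP final; RT 60 min; ADP-Glo reagents 1 (45 min) then 2 (30 min); luminescence.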
WRN inhibitor: blocks human WRN helicase; WRN helicase unwinding, fluorescent forked duplex, kinetic; Q14191; Potency, µM (doses to about 114 µM), inactives show at the top dose activity change, negative = inhibition, hits mostly inhibitors; actives 0.46% (n = 360,000); note: potency is the fitted concentration of half-maximal effect; % is set by controls: 0 for no effect and ±100 for the full control effect; nearly all actives have a fitted effect of over 55% in size
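Fluorescence dequenching readout, ex 525 nm/em 598 nm, kinetic mode: forked duplex DNA (100 nM final) with adjacent fluorophore and quencher unwound by WRN (20 nM final) with 2 mM ATP. Compound preincubation 15 min, room temperature.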
Starred values were filed as active, the others as inactive; ? = inconclusive; . = no result shown; ! = not confirmed by another sample; [ ] = dose if it differs, or a comment. Unless noted, calls come from the whole dose curve; as a rule, active = well fitted curve in the direction sought with a large enough effect; inconclusive = small, poorly fitted or top-dose-only effect, or another doubt; inactive = no such curve, though single readings can be large; an effect the other way counts as inactive or inconclusive.

SMILES	PLK1 PBD inh	TCR act	VDR inhibitor	FEN1 inhibitor	PI5P4K alpha inh	WRN inhibitor
Clc1cccc(N/N=C/c2ccncc2)c1	-14%	-3%[46.1 µM]	8%	-5%	9	-15%
CCCCCCCCCCCCCCCC[n+]1cccc(C(=O)N(CC)CC)c1	?	-9%	17%	?	-73*!	4%
Cc1nc(-c2ccccn2)nc(SCC(=O)N2CCOCC2)c1Cl	24µM*	-3%	-8%	13%	-1	5%
O=C(NCCN1CCCCC1)c1ccc(Cn2c(SCc3ccccc3)nc3cccnc32)cc1	.	.	6%	3%	.	.
N#C/C(=C\c1ccc(Cl)cc1)C(=O)NCC1CCCO1 (centres undefined)	.	.	?	-14%	.	.
Cc1cccc(NC(=S)NCC(c2cccnc2)N2CCOCC2)c1C (centres undefined)	-19%	-2%[46.1 µM]	2%	-10%	-4	3%
O=C(NC1CCCCCC1)c1cccs1	-2%	.	15%	-4%	.	-1%
COC(=O)C1=C(C)NC(=O)/C1=C\c1ccc2c(c1)OCO2	-13%	-2%	-4%	13%	-4	2%
Cc1ccc(N(Cc2cc3ccc(C)cc3[nH]c2=O)C(=O)c2ccco2)cc1	27µM*	6%	?	0%	?	-6%
CCCOc1ccc(N2C(=O)CC(N(Cc3ccco3)C(=O)CC)C2=O)cc1 (centres undefined)	-10%	2%	-22%	-1%	0	-5%
COC(=O)c1scc(-c2ccc(C)cc2)c1S(=O)(=O)Nc1cccc(C(F)(F)F)c1	.	.	6%	-16%	.	.
Cc1cc(NC(=O)c2cc(-c3cccc(Cl)c3)on2)nn1Cc1ccc(Cl)cc1	.	.	1%	-15%	.	.
COc1ccc(N=C2NC(=O)/C(=C\C=C\c3ccco3)S2)cc1	21µM*	4%	1%	?	-81*	22µM*
NC1(C(=O)O)CCc2cc(P(=O)(O)O)ccc21 (centres undefined)	.	.	6%	.	.	.
Cc1ccc(OCC(=O)Nc2cc(NC(=O)COc3ccc(C)cc3)cc(C(=O)O)c2)cc1	-3%	-1%	-8%	18%	5	-2%
O=c1oc2c3c4c(cc2s1)CCCN4CCC3	27µM*	0%	79µM*	?	.	?
CN1C(=O)S/C(=C/c2cccnc2)C1=O	-10%	0%	-17%	31%	.	-17%
Cc1ccc(Cn2cc(CCC(=O)NC3CCC(C)CC3)c3ccccc32)cc1 (centres undefined)	.	.	2%	-4%	.	.
CCCCC(Sc1nc2cc3c(cc2c(=O)n1CCCC(=O)NCc1ccc2c(c1)OCO2)OCO3)C(=O)OCC (centres undefined)	.	.	10%	5%	.	.
O=[N+]([O-])c1cc(Br)c(O)c(/C=N/Nc2nnnn2-c2cccc3ccccc23)c1	13µM*	2%	?	?	.	?
COC(=O)C1=C(C)[C@H](O)[C@@H](C)[C@](C)(c2cc(OC)c(C)c(OC)c2COc2ccccc2)O1	.	.	0%	.	.	.
CCS(=O)(=O)n1nc(-c2ccco2)nc1SC	9.5µM*	.	?	1%	?	2%
CSc1cccc(NC(=O)c2c(Cl)cnn2C)c1	-14%	-5%	6%	-9%	.	-10%
COc1ccc2c(c1)C(=O)[C@@H](OC(=O)NC1CCCC1)[C@H](c1ccc(OC)c(Br)c1)O2	.	.	-9%	.	.	.
COCCNC(=S)NNc1cccc(C(=O)O)c1	21µM*	2%	?	12%	-25	-16%
SMILES	PLK1 PBD inh	TCR act	VDR inhibitor	FEN1 inhibitor	PI5P4K alpha inh	WRN inhibitor
COC(=O)c1ccc2nc(-c3ccc(F)cc3)c(Cc3cccc(F)c3)n2c1	17%	.	.	.	-1	0%
O=C(COc1ccccc1F)Nc1ccc2nc(SCC(=O)N3CCCC3)sc2c1	.	.	17%	-2%	.	.
N#Cc1nc(-c2ccc(OCc3ccc(Cl)cc3)cc2)oc1N1CCCCC1	.	.	-16%	-5%	.	.
CCOc1ccc(-c2cn3c(n2)sc2cc(C(=O)NCCCc4ccccc4)ccc23)cc1	.	.	7%	-2%	.	.
COc1ccccc1NC(=O)CSc1n[nH]c(-c2ccco2)n1	27µM*	-6%	?	-2%	1	-11%
Cc1ccc(N(CC(=O)NCc2ccco2)S(=O)(=O)c2ccccc2)cc1	-6%	-2%	-16%	-17%	.	-3%
COC(=O)c1c(NC(C)=O)sc(C(=O)Nc2ccccc2F)c1C	24µM*	12%	-12%	-1%	?	-6%
O=C(NC(=S)N1CCCCC1CO)c1cccs1 (centres undefined)	21µM*	-1%[46.1 µM]	?	3%	4	-27%
N#Cc1ccc(/C=C2/C=Cc3ccccc32)cc1	.	.	.	-1%	.	.
CC(=O)N1CC=C2C(C#N)=C(N)C(C#N)(C#N)C(CCc3ccccc3)C2C1 (centres undefined)	27µM*	0%	?	3%	-12	-1%
CCc1ccc(C(=O)NNC(=O)OC)cc1	9.5µM*	-7%	?	7%	-22	3%
C[C@@]12CCC=C[C@H]1[C@H](c1ccccc1Br)N(Cc1ccccc1)C2=O	-20%	-4%[46.1 µM]	50µM*!	-3%	-4	-3%
S=c1[nH]nc2n1CCCN2	30µM*	0%	-2%	6%	-2	2%
CC(=O)N1CCOc2ccc(S(=O)(=O)Nc3cccc(C)n3)cc21	42µM*	3%	-19%	18%	4	-3%
CSc1nnc2c3c4c(sc3nc(-n3nc(C)cc3C)n12)COC(C)(C)C4	3.4µM*	6%	?	3%	?	-17%
CC(=O)C(=O)O	.	.	-1%	.	.	.
Cc1ccccc1CNC(=O)CCSCc1cnn(-c2ccccc2)c1-n1cccc1	.	.	7%	0%	.	.
